PME-1 inh: PME-1 inhibitors via competitive probe labeling, primary screen, biochemical, fluorescence polarization, FP-Rh probe, HTS | Protein phosphatase methylesterase 1 (Homo sapiens), Q9Y570 | recombinant PME-1 | inhibition, % at 5.9 µM | 320,000 tested, 0.53% active | AID 2130, 2009;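 active = inhibition above the campaign mean of all compounds plus 3 SD, cut at about 26% in these data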;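 also: competitive labeling of PME-1 active site by serine hydrolase directed probe; 0% = PME-1 with DMSO and 100% = wells lacking PME-1 enzyme; inhibitors block probe labeling so polarization falls and inhibition rises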
Target sequence (Q9Y570 whole entry, looked up): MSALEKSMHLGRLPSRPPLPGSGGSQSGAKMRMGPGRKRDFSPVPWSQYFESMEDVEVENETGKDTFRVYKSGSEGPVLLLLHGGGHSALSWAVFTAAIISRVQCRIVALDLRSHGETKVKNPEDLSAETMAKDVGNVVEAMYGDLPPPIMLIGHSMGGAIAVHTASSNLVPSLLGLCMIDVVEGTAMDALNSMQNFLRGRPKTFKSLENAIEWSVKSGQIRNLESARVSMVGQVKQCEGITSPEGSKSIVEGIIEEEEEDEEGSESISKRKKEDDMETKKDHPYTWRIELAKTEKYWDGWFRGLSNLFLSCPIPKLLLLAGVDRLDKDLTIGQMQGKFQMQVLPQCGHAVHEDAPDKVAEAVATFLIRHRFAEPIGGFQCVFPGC
Fam108B inh: mouse Fam108B serine hydrolase inhibitors, primary screen, counter-screen for RBBP9 inhibitor project, biochemical, fluorescence polarization | recombinant Fam108B, FP-Rh probe fluorescence polarization | inhibition, % at 9.51 µM | 300,000 tested, 0.33% active | AID 1947, 2009;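 active = inhibition above the screen mean inhibition plus 3 SD, computed separately per campaign, cut at about 18% in these data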;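 also: inhibitors lower polarization as less probe binds the enzyme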
LYPLA1 counter: LYPLA1 inhibitors, primary screen, counter-screen for PME1 inhibitor project, biochemical, fluorescence polarization, FP-Rh probe ABPP; AID 2174, 2009; 320,000 tested, 0.16% active; recombinant LYPLA1; inhibition, % at 5.9 µM; Acyl-protein thioesterase 1 (Homo sapiens), O75608;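 active = inhibition above the mean of all tested compounds plus 3 SD, set per campaign, cut at about 14% in these data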;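 also: inhibitors block serine hydrolase probe labeling of LYPLA1 so polarization falls; 0% = enzyme with DMSO and 100% = wells lacking LYPLA1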
GSTO1 counter: inhibitors of recombinant GSTO1, primary screen, counter-screen for RBBP9 inhibitor project, biochemical, fluorescence polarization | Glutathione S-transferase omega-1 (Homo sapiens), P78417 | activity-based probe fluorescence polarization | inhibition, % at 5.96 µM | 300,000 tested, 1.1% active;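 active = inhibition above the campaign mean inhibition plus 3 SD, cut at about 35% in these data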;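 also: 0% = GSTO1-1 with DMSO and 100% = wells lacking GSTO1-1 enzyme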
PAD4 inh: human PAD4 inhibitors, primary screen, biochemical, fluorescence polarization, 1536-well format; inhibition, % at 6.36 µM; Protein-arginine deiminase type-4 (Homo sapiens), Q9UM07; 330,000 tested, 0.41% active; recombinant PAD4, RCA probe fluorescence polarization;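 active = percent inhibition above a cutoff equal to the mean of all tested compounds plus 3 SD, cut at about 15% in these data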;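 also: 0% = PAD4 with RCA probe and DMSO and 100% = probe without PAD4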
LYPLA2 counter: LYPLA2 inhibitors, primary screen, counter-screen for PME1 inhibitor project, biochemical, fluorescence polarization, FP-Rh probe ABPP; 320,000 tested, 0.38% active; Acyl-protein thioesterase 2 (Homo sapiens), O95372; AID 2177, 2009; inhibition, % at 5.9 µM; recombinant LYPLA2;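 active = inhibition above the screen-wide mean plus 3 SD, limit set per campaign, cut at about 26% in these data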;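 also: 0% = LYPLA2 with DMSO and 100% = wells lacking LYPLA2 enzyme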
Target sequence (O95372 whole entry, looked up): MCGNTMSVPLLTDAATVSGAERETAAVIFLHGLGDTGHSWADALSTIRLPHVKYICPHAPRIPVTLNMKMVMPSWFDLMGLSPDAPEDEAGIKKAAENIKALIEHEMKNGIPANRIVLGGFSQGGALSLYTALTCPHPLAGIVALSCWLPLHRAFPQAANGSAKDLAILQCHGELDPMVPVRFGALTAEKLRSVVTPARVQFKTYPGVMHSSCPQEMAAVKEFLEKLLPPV
GSTO1 confirm: GSTO1 inhibitor hit confirmation, counter-screen for RBBP9 inhibitor project, biochemical, fluorescence polarization, triplicate. shares compounds with GSTO1 counter. inhibition, % at 5.96 µM. recombinant GSTO1, probe fluorescence polarization. 2,400 tested, 54% active;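 active = inhibition above the primary screen's cutoff, its mean inhibition plus 3 SD, cut at about 35% in these data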;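 also: loss of polarization as inhibitors block binding of rhodamine sulfonate ester activity probe; 0% = GSTO1 with DMSO and 100% = wells lacking GSTO1 enzyme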
GSTO1 ABPP inh: inhibitors of purified human GSTO1, late-stage follow-up, biochemical, gel ABPP, SE-Rh probe, percent inhibition; shares compounds with GSTO1 counter; recombinant GSTO1, gel ABPP SE-Rh probe fluorescence; inhibition, % at 1 µM; 130 tested, 30% active; AID 463110, 2010;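 active = inhibition of the enzyme GSTO1 above about 75%, limit read from the data; inactive = inhibition below that limit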
* = called active by the depositor; · = no result shown. This is a sample that favours compounds with a hit; in the whole collection about 1.8% have one here.

SMILES | PME-1 inh | Fam108B inh | LYPLA1 counter | GSTO1 counter | PAD4 inh | LYPLA2 counter | GSTO1 confirm | others
CC(C)CN(C(=O)CCC(=O)OCc1ccc(Cl)cc1Cl)c1c(N)n(CC(C)C)c(=O)[nH]c1=O | 0.8 | 2.6 | -2.3 | -4.3 | -2.1 | -1.8 | ·
CCCCCN(C(=O)CCC(=O)OCC(=O)N1C(C)CCCC1C)c1c(N)n(CCCC)c(=O)[nH]c1=O (stereo not drawn) | -7.5 | -10.4 | 0.5 | 11.1 | -5.0 | 1.4 | ·
Cc1ccc(C(=O)OCn2ncc(Cl)c(Cl)c2=O)cc1 | -12.2 | -11.5 | -3.9 | 45.2* | 19.7* | -0.7 | 45.8*
C=CCNC(=S)Nc1ccc2nsnc2c1 | 1.1 | 0.6 | 3.1 | 16.4 | -9.0 | 11.1 | ·
NNc1nc(C(F)(F)F)nc2ccccc12 | -0.8 | 3.9 | -9.4 | -13.2 | -3.2 | -3.1 | ·
COc1ccc(S(=O)(=O)N2CCOCC2)cc1NC(=O)CN1CCN(C)CC1 | 2.9 | 2.4 | 3.2 | 37.7* | -3.3 | 1.5 | 4.3
C/C(=N\NC(=O)c1cc(O)ccc1O)c1cccc(NC(=O)c2ccc(Cl)cc2)c1 | 8.6 | 11.1 | -6.1 | 85.1* | -6.2 | -3.5 | 19.4
Nc1c(C(=O)NCc2ccco2)c2nc3ccccc3nc2n1CCc1ccc(F)cc1 | 8.1 | 7.1 | -5.5 | 75.3* | 37.1* | -7.0 | 57.9*
O=c1oc(-c2ccccc2)cc(Cl)c1Cl | -6.7 | -9.4 | -2.9 | -31.6 | 13.8 | 5.6 | ·
COCCCNc1nc2ccccc2nc1NS(=O)(=O)c1ccc(OC)cc1 | 1.7 | -2.6 | 1.4 | 1.6 | -0.6 | 2.1 | ·
CC1(O)C(=O)C=C2C=C(c3ccsc3)OC=C2C1=O (stereo not drawn) | 2.3 | 10.8 | 1.0 | 46.5* | 1.5 | 9.7 | 25.1
CCOc1cccc(C=Nc2cc(C)cc(C)c2O)c1O | 11.8 | 3.8 | 3.2 | 45.2* | -5.4 | 5.5 | -0.6
CC(=O)N(Cc1ccc(F)cc1)C1=C(NCCc2ccccc2)C(=O)c2ccccc2C1=O | 8.6 | 12.4 | 2.7 | 44.3* | 7.9 | 8.9 | 45.8*
Cc1ccc(C(=O)NC(=S)N2CCN(c3ccc([N+](=O)[O-])cc3)CC2)cc1 | 4.0 | -0.9 | -3.5 | 4.2 | -4.7 | 4.2 | ·
COC(=O)CCC(=O)OC1(C)C(=O)C=C2C=C(C3CC3)N(c3cccc(C#N)c3)C=C2C1=O (stereo not drawn) | 5.4 | 6.2 | 1.7 | 58.0* | -10.9 | 0.4 | 7.5
O=C(NNC(=O)c1ccccc1O)c1ccc(NS(=O)(=O)c2ccc(F)cc2)cc1 | -20.9 | 0.1 | -4.5 | 47.5* | -1.9 | -1.9 | -0.7
COc1cc(OC)cc(C(=O)Nc2nnc(SCC(=O)NCc3ccco3)s2)c1 | 3.6 | -0.7 | -0.3 | -13.2 | 2.8 | -2.8 | ·
O=C1CC(N2CCC(c3nc4ccccc4o3)CC2)C(=O)N1c1ccc(F)cc1 (stereo not drawn) | -0.5 | -2.1 | 0.2 | -2.4 | -0.5 | 6.9 | ·
O=C(CCN1C(=O)/C(=C\c2ccccc2F)SC1=S)N1CCCCC1 | 3.2 | 2.7 | 1.6 | 47.0* | -4.8 | 2.9 | 10.7
Oc1ccc(-c2nc(-c3ccc(O)c(O)c3)cs2)cc1 | 13.7 | -1.1 | -6.5 | 47.3* | 0.7 | -2.6 | 5.5
CC1CC(C)(C)Nc2ccc(OC(=O)c3ccco3)cc21 (stereo not drawn) | 17.1 | 2.6 | -1.1 | 43.5* | 0.3 | 4.3 | 5.1
Cc1ccc(S(=O)(=O)N[C@@H](Cc2ccccc2)C(=O)CCl)cc1 | 4.0 | -6.0 | -1.4 | 45.0* | 8.2 | 5.7 | 55.0*
COC(=O)CCCC1=CC2=C(c3ccccc3)C(=O)C(C)(OC(=O)C3CCCC3)C(=O)C2=CN1Cc1ccc2c(c1)OCO2 (stereo not drawn) | -3.6 | 0.7 | -5.0 | 48.2* | -0.4 | -5.3 | 13.4
CCOc1ccc(S(=O)(=O)N2CCCC(C(=O)NC3CCCC3)C2)cc1 (stereo not drawn) | -2.3 | -1.8 | -7.0 | -0.7 | -2.9 | -3.1 | ·
CCOC(=O)c1c(C)n(C)c2cc(Br)c(O)c(O)c12 | 3.6 | -1.9 | 4.2 | 44.8* | -10.1 | 1.7 | 12.9
SMILES | PME-1 inh | Fam108B inh | LYPLA1 counter | GSTO1 counter | PAD4 inh | LYPLA2 counter | GSTO1 confirm | others
Cc1c(Cc2ccccc2)c(=O)oc2c(C)c(OCC(=O)N[C@@H](Cc3ccccc3)C(=O)O)ccc12 | 8.8 | -0.9 | -1.7 | -7.1 | -0.8 | -1.8 | ·
COc1ccc(-n2nc(C(=O)NCC(=O)N3CCOCC3)c3ccccc3c2=O)cc1OC | 1.1 | -4.7 | 5.9 | 2.4 | -2.8 | 5.7 | ·
O=C(CCl)c1ccc2c(c1)CCN2C(=O)C1CCCCC1 | 0.0 | 3.2 | -1.2 | 41.7* | 0.5 | -5.5 | 63.5*
CN(C)Cc1cc(O)c(CN(C)C)cc1O | -0.4 | 2.9 | -0.1 | 53.2* | -9.6 | -0.3 | 10.7
CCCCN(C(=O)CSc1nnnn1C)c1c(N)n(Cc2ccccc2)c(=O)[nH]c1=O | 7.7 | -1.4 | 3.9 | -2.2 | 3.6 | 7.8 | ·
OC1=C(O)c2nc3cc(C(F)(F)F)ccc3nc21 | 10.5 | 2.2 | -1.7 | 3.6 | 2.7 | -0.3 | ·
CCc1sc(C(=O)NCCc2ccc(S(N)(=O)=O)cc2)cc1Br | -1.4 | -2.4 | -1.0 | 1.8 | -2.6 | -5.4 | ·
O=C1C(NS(=O)(=O)c2cccs2)=C(N2CCN(c3cccc(Cl)c3)CC2)C(=O)c2ccccc21 | 3.4 | 10.1 | 2.6 | 49.8* | -11.9 | 16.4 | 13.9
COC(=O)c1c([N+](=O)[O-])c(OC)c(OC)c(OC)c1[N+](=O)[O-] | 3.4 | -5.7 | -1.2 | 39.0* | -6.6 | 5.5 | 53.5*
CCOc1ccc(S(=O)(=O)N(C)CC(=O)NCc2ccco2)cc1 | 2.6 | -0.5 | -3.2 | -0.2 | 1.4 | 1.6 | ·
Cc1cc(NC(=O)CCC(=O)N(c2ccccc2)C(C(=O)NC2CCCC2)c2ccc(F)cc2)no1 (stereo not drawn) | 9.9 | 1.2 | -0.1 | 1.5 | -1.4 | 7.0 | ·
O=[N+]([O-])c1cc([N+](=O)[O-])c2cc3ccccc3nc2c1 | 10.4 | 7.3 | -2.6 | 39.3* | -12.1 | 2.9 | 9.7
COc1ccc(/C=N\NC(=O)CNC(=O)C2COc3ccccc3O2)cc1[N+](=O)[O-] (stereo not drawn) | -0.4 | -1.6 | 1.6 | 4.6 | -0.7 | 0.6 | ·
CN(Cc1ccccc1)C(=O)CC(=O)N(C)Cc1ccccc1 | -4.6 | -2.0 | -0.1 | -0.9 | 1.5 | 1.7 | ·
